Reference: PubChem BioAssay (NCI)
Compounds without any hit were thinned out: in the full panel of roughly 79,000, 15% have a hit. Activity calls are given as the source filed them. Cut-off read from the data, not from the text of the source: active = growth inhibition above about 70%; inactive = the rest.

Test: NCI Yeast Anticancer Drug Screen. Data for the rad50 strain (AID 155);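 note: 0% = growth of vehicle-only cultures of the same strain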
Settings: S. cerevisiae rad50 strain growth inhibition, hits give high values
Description: Growth inhibition of yeast strains with defined genetic alterations is measured as a screen for potential anti-cancer activity. Selected strains with alterations in DNA damage repair or cell cycle control were exposed to compounds and growth inhibition was measured relative to vehicle treated controls. The strain used in this assay is rad50

[1] = at 5.0 µM (retest, dose inferred, filed as 0.5)
[2] = at 50.0 µM (retest, dose inferred, filed as 5.0)

Measured: growth inhibition

O=[N+]([O-])c1cc(S(=O)(=O)Nc2ccccc2)ccc1Cl
inactive: at 1.2 µM -7% | at 3.7 µM 3% | [1] 34% | at 11.0 µM 19%
active: at 33.0 µM 90% | [2] 99% | at 50.0 µM 88.5% | at 100.0 µM 97%

CCOP1(=O)C=C(Sc2ccc([N+](=O)[O-])cc2[N+](=O)[O-])C(C)(C)O1 (stereo not given)
active: at 100.0 µM 83%
inactive: at 1.2 µM 2% | at 3.7 µM 9% | [1] 28% | at 11.0 µM 16% | at 33.0 µM 37% | [2] 40% | at 50.0 µM 51.4%

O=S(=O)(c1cc(Cl)ccc1O)c1cc(Cl)ccc1O
active: at 3.7 µM 91% | at 11.0 µM 98% | at 33.0 µM 97% | [2] 99% | at 50.0 µM 99.5% | at 100.0 µM 99%
inactive: at 1.2 µM 27% | [1] 52%

N#CSC1CCCCNC1=O (stereo not given)
active: at 33.0 µM 86% | at 100.0 µM 98%
inactive: at 1.2 µM 0% | at 3.7 µM 3% | [1] -150% | at 11.0 µM 36% | [2] 26% | at 50.0 µM 54.2%

NC(N)=N/N=C/c1cc(Cl)cc(Cl)c1O
inactive: at 1.2 µM -15% | at 3.7 µM -7% | [1] 63% | at 11.0 µM 4% | at 33.0 µM 46%
active: [2] 95% | at 50.0 µM 79.7% | at 100.0 µM 97%
